Experimental data: PubChem BioAssay (NCI)
The panel holds about 83,000 compounds, 20% with a hit somewhere; the sample as a whole holds those more often.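 Values shown are percent growth following 48 h exposure of cells in 96-well plates to a single concentration of compound; below 10 was considered active.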 Values without a mark were called inactive. The source made the active and inactive calls.

What follows are compounds tested on HL-60(TB) leukemia (assay: NCI-60 one-dose screen, 48 h (100 = growth as untreated, 0 = no growth, -100 = all killed)). Conditions: 10 µM unless noted.

Compound	growth
COc1ccc(Oc2ccc(/C=N/NC(=O)CSc3nc4ccccc4c(=O)n3-c3ccc(Cl)cc3)cc2)cc1	104%
CCOc1ccc(NC2=C(Cl)C(=O)c3nc(C)ccc3C2=O)cc1	-46.4% (active)
N#C/C(=C\c1ccc(N2CCCCC2)cc1)C(=O)Nc1sc2c(c1C#N)CCC2	98.7%
CC1(C)CC[C@]2(C(=O)NCCCCCCN(CCCN)CCCN)CC[C@]3(C)C(=CC[C@@H]4[C@@]5(C)CC[C@H](O)C(C)(C)[C@@H]5CC[C@]43C)[C@@H]2C1	99.1%
CCCc1cc2cc(-n3nc(CC)c4c3CC(C)(C)CC4=O)cc(NC3CCC(O)CC3)c2c(=O)[nH]1 (stereo not given)	-2.33% (active)
Nc1ccc(-c2nnc(SCc3ccc(O)c4ncccc34)n2-c2ccccc2)cc1	11.5%
O=C(CSc1nc2ccccc2c(=O)n1-c1ccc(Cl)cc1)N/N=C/c1ccc(N2CCCCC2)cc1	108%
O=C1c2c(c3c4cccnc4[nH]c3c3ccc4ccccc4c23)C(=O)N1CCN1CCNCC1	64.2%
CN1CCN(CCCCCC(=O)Nc2nc(-c3cccc(NS(=O)(=O)c4cccc5c(N(C)C)cccc45)c3)cs2)CC1	75.1%
CN1CCc2c(sc3ncnc(N/N=C/c4ccc(Cl)c(Cl)c4)c23)C1	-58.2% (active)
CN(C)CCCNc1c2ccccc2nc2c1oc1ccc(Cl)cc12	-1.29% (active)
COc1cc(/C=C/C(=O)c2ccc(F)cc2)ccc1Oc1nc(NCCO)nc(N2CCOCC2)n1	39.8%
COc1ccc(COc2ccc(/C=C3/C(=O)Nc4cc(Cl)ccc43)cc2)cc1	119%
CC1(C)C=Cc2cc(/C(N)=N/C(N)=N/c3nc4ccccc4s3)ccc2O1	72.9%
CN(C)S(=O)(=O)c1ccc(-c2nc(C(Cl)Cl)nc3cc(-c4ccc(F)cc4)nn23)cc1	6.96% (active)
CCn1c2ccc(/C=N/NS(=O)(=O)CCN(C)C)cc2c2cc(/C=N/NS(=O)(=O)CCN(C)C)ccc21	103%
COC(=O)Nc1ccc(-c2nc(-c3cccc(O)c3)c(-c3ccnc(Br)c3)[nH]2)cc1	28.1%
CCN(CC)c1ccc2cc(C(=O)NCCOCCOCCOCCn3cc(CCC(=O)Nc4ccc(C(=O)c5ccc(NC(=O)OC(C)(C)C)cc5)cc4)nn3)c(=O)oc2c1	37%
CCN1C/C(=N\S(=O)(=O)c2ccccc2)N(CC)C1=S	100%
CCC(=O)Nc1ccc(-c2nc(-c3cccc(O)c3)c(-c3ccnc(Br)c3)[nH]2)cc1	35.6%

Compound	growth
O=C1CC2(CCOCC2)Oc2ncccc21	13.3%
c1ccc(C(c2nc3ncncc3[nH]2)N2CSc3nc4ccccc4n3C2)cc1 (stereo not given)	108%
COc1cc(OC)c(C2SCC(=O)N2Nc2ncnc3ccccc23)cc1OC (stereo not given)	103%
CN(C)CCn1c2ccc(N)cc2c2nc3ccccc3nc21	12%
COc1ccc(C(=O)c2cc(C(=O)/C=C/c3c(Cl)cccc3Cl)c3cc(C)ccn23)cc1	101%
O=C(CSc1nnc(-c2ccc3nc(-c4ccc(Cl)cc4)[nH]c3c2)o1)Nc1ccc(C(=O)/C=C/c2ccc(Cl)cc2)cc1	86%
COc1cc(OC)cc(C(=O)Nc2cccc(C#Cc3cccc4[nH]nc(N)c34)c2)c1	1.62% (active)
N#Cc1c(-c2cccs2)cc(-c2cnccn2)nc1SCC(=O)Nc1ccc(Br)cc1	107%
CN1CCN(c2ccc(Nc3nc(NCCNC(=O)c4ccccc4)c4sccc4n3)cc2)CC1	22.2%
CC/C(=C(/c1ccc(Cl)cc1)c1ccc(OCCN)cc1)c1ccccc1	43.4%
O=c1nc(Nc2ccc([N+](=O)[O-])cc2O)sc2ccccc12	-13.3% (active)
COc1ccc(-c2cc(-c3ccc(N(C)C)cc3)n3c(n2)nc2ccccc23)cc1	18.4%
CCCCCc1ccc(S(=O)(=O)Nc2cc(-c3csc(N)n3)ccc2OC)cc1	60.8%
N=c1c2cc(-c3ccccc3)oc2ncn1/N=C/c1ccccc1	58.8%
CC(C)c1ccc(NCc2cn(-c3ccc(C(=O)O)cc3)nc2-c2cc(C(F)(F)F)cc(C(F)(F)F)c2)cc1	83.1%
CN1CCC(n2cc(Nc3ncc4c(=O)n(-c5c(Cl)cccc5Cl)cc(Br)c4n3)cn2)CC1	-13.8% (active)
COc1c(N2CC3CCCNC3C2)c(F)cc2c(=O)c(C(=O)N/N=C/c3ccccc3)cn(C3CC3)c12 (stereo not given)	73.6%
C#C[C@]1(O)CC[C@H]2[C@@H]3CC=C4c5sc(-c6cccc(F)c6)nc5CC[C@]4(C)[C@H]3CC[C@@]21C	79.6%
CN1CCN(c2ccc(Nc3nc(NCCCNS(=O)(=O)c4ccc(C(F)(F)F)cc4)c4sccc4n3)cc2)CC1	-47.4% (active)
O=C(NCc1ncc[nH]1)c1ccc(-c2nc3ccc4[nH]ncc4c3c3c2CCCC3)cc1	-24.7% (active)
